# Data from ChEMBL document CHEMBL1157539, “Thousands of chemical starting points for antimalarial lead identification” (Nature, 2010).
# Legend:
# Format in all cases: functional
# Plasmodium falciparum [1] = test: GSK_TCMDC: Inhibition of Plasmodium falciparum 3D7 in whole red blood cells, using parasite LDH activity as an index of growth. Test compounds present at 2uM
# Plasmodium falciparum [2] = test: GSK_TCMDC: Inhibition of Plasmodium falciparum Dd2 in whole red blood cells, using parasite LDH activity as an index of growth. Test compounds present at 2uM
# HepG2 = test: GSK_TCMDC: Percent inhibition of human HepG2 cell line. Test compounds present at 10uM.
Structure (SMILES),Inhibition (Plasmodium falciparum [1]) [%],Inhibition (Plasmodium falciparum [2]) [%],Inhibition (HepG2) [%]
O=C(Nc1cccc(N2CCC(NCc3cccnc3)CC2)c1)c1cccc(C(F)(F)F)c1,98,2,26
CCCc1cc(OC)c(CC2c3cc(O)c(C)cc3CCN2C)cc1OC.Cl (configuration not stated),99,89,32
COc1ccccc1N1CCN(CCCCNC(=O)c2ccc(NC(=O)c3ccc(OC(F)(F)F)cc3)cc2)CC1.Cl,100,39,29
Cc1cc(C(=O)Nc2ccc(C)c(-c3nc(N(C(=O)c4ccc(F)c(C)c4)C4CCNCC4)nc4c3ccc(=O)n4-c3c(F)cccc3F)c2)ccc1F,99,99,4
COc1ccc(C(=O)CC(=O)c2ccc(OC)cc2OC)c(OC)c1,98,0,1
O=C(Nc1ccc2c(c1)CCC2)c1cccc(CN2CCCN(Cc3cccc(O)c3)CC2)c1.O=C(O)C(F)(F)F,91,20,10
Cl.Oc1ccc2c(CNCCc3ccccc3)c(O)ccc2c1CNCCc1ccccc1,99,100,24
CN1CCC(NCc2cccc(-c3ccc(S(=O)(=O)NCc4ccccc4)c(F)c3)c2)CC1.O=C(O)C(F)(F)F,99,99,94
CS(=O)(=O)c1ccc(-c2cnc(N)c(-c3cccc(CO)c3)c2)cc1,98,51,0
Clc1cccc(C=NNc2nc(=Nc3ccccc3)[nH]c(=Nc3ccccc3)[nH]2)c1,92,15,0
COc1ccc2nccc([C@@H](O)CN3CCC(NCc4ccc5c(c4)sc(=O)n5C)CC3)c2c1.O=C(O)C(=O)O,100,72,10
O=C(Nc1cccc(-c2ccc(-c3nc4cc(C(F)(F)F)ccc4[nH]3)cc2)c1)Nc1ccc(F)c(F)c1F,100,99,45
CNC(=O)/C=C/c1cc(NC(=O)Nc2ccnc3c(Br)cccc23)ccc1OC,95,68,12
COc1ccc(S(=O)(=O)Nc2cc(C)cc(Br)c2OC)cc1N1CCN(C(=O)C(Cl)(Cl)Cl)CC1.Cl,91,66,9
Cc1ccc(C(=O)Nc2ccc(F)cc2)cc1-c1nc(NC2CC(C)(C)NC(C)(C)C2)nc2c1ccc(=O)n2-c1c(F)cccc1F,89,96,16
COc1ccc(NS(=O)(=O)c2cccc(C(=O)Nc3ccc(C(F)(F)F)cc3)c2)cc1N1CCN(CC(C)C)CC1.O=C(O)C(F)(F)F,94,4,5
Fc1cc(Cl)ccc1Nc1ccnc2cc(-c3scnc3CNCCN3CCOCC3)ccc12,99,84,0
Cc1ncc([N+](=O)[O-])n1CCOC(=O)NC(NCC1COc2ccccc2O1)C(Cl)(Cl)Cl (configuration not stated),100,78,0
Cn1ccc2c3c(N)nc(N)nc3ccc21,91,17,59
Fc1ccc(C=NN=c2cc[nH]c3ccccc23)cc1,100,100,21
CC12CCC(CN(CC(O)Cn3c4ccccc4c4cc(I)ccc43)C1)C2(C)C.Cl (configuration not stated),94,82,0
Cc1cccc(CNc2nc(C)cc(NCCC(=O)NCc3cccc(F)c3)n2)c1.O=C(O)C(F)(F)F,84,13,23
COc1ccc(NC(=O)[C@H](CC(C)C)Nc2cc(C)nc(NCCc3ccccc3)n2)cc1.O=C(O)C(F)(F)F,100,74,13
O=C(CCc1c[nH]cn1)Nc1ccc(-c2cccc(-c3nc4ccccc4[nH]3)c2)cc1,100,42,12
CS(=O)(=O)CCNc1nccc(N2CCc3ncnc(Nc4ccc(OCc5cccc(F)c5)c(Cl)c4)c3C2)n1,100,100,8

Structure (SMILES),Inhibition (Plasmodium falciparum [1]) [%],Inhibition (Plasmodium falciparum [2]) [%],Inhibition (HepG2) [%]
Fc1cccc(C=NN=c2cc[nH]c3ccc(C(F)(F)F)cc23)c1,100,97,0
Cc1noc(C)c1-c1cccc(CNCc2cccc(-c3csc(-c4nc5ccccc5[nH]4)c3)c2)c1.O=C(O)C(F)(F)F,100,74,32
Cc1cc(N[C@@H](CC(C)C)C(=O)NC2CCCC2)nc(NCCc2ccc(F)cc2)n1.O=C(O)C(F)(F)F,100,47,15
CCNc1cc(C)nc(Nc2ccc(F)cc2)n1,100,57,1
O=C1OC2(CN1CC1CCN(Cc3ccc(O)c(Cl)c3)CC1)c1ccccc1-c1ccccc12,97,96,32
O=C(/C=C/c1ccc(Cl)c(Cl)c1)NCCCCCCN1CCCN(C(=O)Nc2ccc(Cl)c(Cl)c2)CC1,100,8,25
CS(=O)(=O)c1ccc(CCNCc2ccc(-c3ccc(CNC4Cc5ccccc5C4)cc3)nc2)cc1.O=C(O)C(F)(F)F,100,80,18
COc1cccc(CCc2nc3c(N4CCC(Cc5ccccc5)CC4)cccc3n2CC2CNCCO2)c1.O=C(O)C(F)(F)F (configuration not stated),94,96,4
CC(=O)N/N=C/[C@H](CCc1ccccc1)NC(=O)[C@H](CC(C)C)NC(=O)c1ccc(F)cc1,95,86,2
COc1cccc(NC(=O)c2cc(C(=O)Nc3cccc(OC)c3)cc([N+](=O)[O-])c2)c1,99,61,1
CCOc1cc(C(=O)Nc2ccccc2N2CCN(S(C)(=O)=O)CC2)cc(OCC)c1OCC,91,80,0
Cc1cc2nc(-c3ccc(/C=C/C(=O)NC4CCCCC4)cc3)[nH]c2cc1C,93,10,9
Cc1c(CCNC(=O)CCCN2CC(C)CC(C)C2)c2ccccc2n1C.Cl (configuration not stated),87,100,8
COc1ccc(Nc2nccc(NCC(O)c3ccc(C(F)(F)F)cc3)n2)cc1 (configuration not stated),98,54,6
CCCc1cc(NCc2ccncc2)nc(Nc2ccc(F)cc2)n1,90,6,9
CC[C@H](C)CNC(=O)c1cncc(-c2ccc(CN(C)C3CCN(C)CC3)cc2)c1.O=C(O)C(F)(F)F,100,97,0
Cc1ccc(C(=O)Nc2cccc(CN3CCCN(Cc4ccc(O)cc4)CC3)c2)s1.O=C(O)C(F)(F)F,90,23,17
COc1ccc(Nc2nccc(NCCNC(=O)Nc3cc(C)ccc3C)n2)cc1,85,0,10
CC(C)C1C(O)=C(c2ccc3ccccc3c2)C(=O)N1Cc1cccc(F)c1 (configuration not stated),97,82,3
COc1ccc(C(=O)CCC(=O)N(Cc2ccc(-c3ccc(CNCCc4ccc(S(C)(=O)=O)cc4)cn3)cc2)Cc2ccc3c(c2)OCO3)cc1F.O=C(O)C(F)(F)F,95,41,13
COc1ccc(NC(=O)/C=C/c2ccccc2Cl)cc1OCCN1CCC(N2CCCCC2)CC1,100,49,3
Cc1cccc(Cl)c1Nc1nnc(-c2cccc(C(=O)NC[C@@H]3CC[C@H]4C[C@@H]3C4(C)C)c2)o1,85,69,2
CCC(C(=O)Nc1cc(=O)[nH]c2nc(-c3ccco3)nn12)c1ccccc1 (configuration not stated),87,68,2
CCOC(=O)c1ccc(NC(=O)NC2CCN(CCCCCNC(=O)/C=C/c3ccc(Cl)c(Cl)c3)C2)cc1 (configuration not stated),98,0,23
